Reference: PubChem BioAssay AID952 (NMMLSC, 2007)
In all, about 190,000 compounds went through this assay and about 45 (0.02%) were called active. No stated cut-off is given here; in the data, active means inhibition above about 40%. Only a sample is shown.

Each molecule was assayed against Bcl-2-like protein 2 (Homo sapiens) (UniProt Q92843) (assay: Bcl-W/Bim complex disruptors – biochemical, multiplexed, bead-based flow cytometry, primary screen (AID 952;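 further: 0% = bound tracer without compound and 100% = peptide blocker; higher means less fluorescent Bim peptide bound to Bcl-W beads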)). Settings: Bim peptide-Bcl-W binding, at 10 µM, stronger effect = higher value.
Bcl-2-like protein 2 (Homo sapiens), sequence (Q92843 whole entry, looked up): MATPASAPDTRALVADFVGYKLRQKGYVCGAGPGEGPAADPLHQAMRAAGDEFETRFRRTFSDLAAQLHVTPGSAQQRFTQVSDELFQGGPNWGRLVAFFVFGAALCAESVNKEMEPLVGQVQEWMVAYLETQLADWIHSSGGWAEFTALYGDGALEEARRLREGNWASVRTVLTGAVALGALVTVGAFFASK

inhibition, inactive:
CC1(C)CC(=O)C=C(N2CCOCC2)C1 -2%
Cc1cc(OCCCC(=O)NCCN2C(=O)S/C(=C\c3cccnc3)C2=O)ccc1Cl -3%
O=C(N/N=C/c1ccc(OCc2ccccc2)cc1)c1ccc(O)cc1 0%
CC(C)C(O)C1CCN(Cc2nc(Cc3ccccc3Cl)no2)CC1 (configuration not stated) 1%
CSc1ccc(/C=C/C(=O)NC23CC4CC(CC(C4)C2)C3)cc1 -2%
CN1CCN(/N=C/c2ccc(-c3ccc([N+](=O)[O-])cc3)o2)CC1 3%
Cc1ccnc(NC(=O)CCCOc2ccccc2)c1 -1%
Cc1ccc(CCCOC(=O)C[N+]2(C)CCCC2)cc1 3%
COc1ccc(-c2csc3ncnc(Oc4ccc5c(C)cc(=O)oc5c4)c23)cc1 -9%
CCn1c(SCc2ccccc2)nc2c(c1=O)SCC2 -2%
CCOC(=O)C1=C(CN2CCCCCC2)NC(=O)NC1c1cccc([N+](=O)[O-])c1 (configuration not stated) -2%
FC(F)Oc1ccccc1NC(=S)Nc1cccc(Cl)c1Cl -3%
CCC(C)NC(=O)c1ccc(N2CCC3(CC2)OCCO3)c([N+](=O)[O-])c1 (configuration not stated) -1%
C=C(C)C1CC=C(C)/C(=N\NC(=O)CNc2ccccc2OC)C1 (configuration not stated) 0%
NCCCC[C@@H]1NC(=O)[C@H](CCC(=O)O)NC(=O)c2cc([N+](=O)[O-])cc(I)c2NCC[C@@H](C(N)=O)NC1=O 2%
Cc1nnc(SCC(=O)N2CCOCC2)[nH]c1=O -4%
OCCC1CN(Cc2ccc(Oc3ncccn3)cc2)CCN1CCc1ccccc1 (configuration not stated) -3%
Cc1[nH]c2ccccc2c1/C=N\NC(=O)Cn1nnc(-c2ccccc2)n1 -6%
CCOC(=O)C1=NOC(Cn2cc(C(C)=O)c(=O)[nH]c2=O)C1 (configuration not stated) -3%
CN(C)c1ccc(Nc2c3c4c(cccc4n(C)c2=O)C(=O)c2ccccc2-3)cc1 14%
C1CC1Cc1noc(CN2CCN(CC3CC3)CC2)n1 -3%
COC(=O)c1nn(-c2cccc(Cl)c2)ccc1=O 1%
O=C(CC1C(=O)NCCN1CC(c1ccccc1)c1ccccc1)NCCc1cn[nH]c1 (configuration not stated) -4%
O=C(CCN1C(=O)c2ccccc2C1=O)NCCCn1ccnc1 0%
Cc1cc(C)c2c(n1)sc1c(=O)n(-c3ccccc3)c(=O)[nH]c12 -3%
Cc1ccccc1NS(=O)(=O)CCCCC(Cl)(Cl)Cl 0%
COc1ccc(NS(=O)(=O)c2ccc(NC(=O)c3ccc(N(C)S(C)(=O)=O)cc3)cc2)cc1 -8%
